A short description of experiment [1]: CCTE_Shafer_MEA_acute_AB: CCTE's Alamar Blue Assay for Cytotoxicity in the Neural Acute Assay, Shafer Lab (AID 2284069; active = hit-call score of the fitted dose curve at least 0.9, where 1 is the maximum;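 also: active compounds lower the viability signal compared with DMSO wells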). The method in brief: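 Cytotoxicity endpoint for acute MEA exposures of primary rat cortical neurons on day 13 or 15. Resazurin reduction is read fluorescently at 544/590 nm, with DMSO as the negative-control baseline.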
(In general: Alamar Blue is a resazurin reagent that responds to reducing activity.)

Experiment [2] can be described thus: CCTE_Shafer_MEA_dev_network_spike_peak: CCTE's Neural Network Formation Assay for Mean Number of Electrodes in Network Spike, Shafer Lab (AID 2284049).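 As to AC50: fitted for loss of signal meaning fewer electrodes in network spikes than DMSO.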 The method in brief:
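Continuous 12-day exposure of rat cortical cultures, starting at plating, on MEA plates. Endpoint: electrodes participating in network-spike peaks, AUC across DIV 5–12, DMSO as negative control.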

A short description of experiment [3]: CCTE_Shafer_MEA_dev_network_spike_duration_std: CCTE's Neural Network Formation Assay for Standard Deviation of Network Spike Duration, Shafer Lab (AID 2284052).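 Also: area under curve of spike duration SD across recording days 5 to 12; hits are decreases in network spike duration SD versus DMSO vehicle.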 The method in brief:
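Developing networks of rat cortical neurons were exposed over twelve days in vitro on 48-well MEA plates. Trapezoidal AUC of recordings (DIV 5–12) was analysed for signal loss relative to DMSO vehicle.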

The nature of experiment [4]: CCTE_Shafer_MEA_dev_per_network_spike_spike_number_mean: CCTE's Neural Network Formation Assay for Mean Number of Spikes in a Network Spike, Shafer Lab (AID 2284053). The method in brief:
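First, rat cortical cells (1.5 x 10^5/well) were seeded onto MEA wells; second, dosing began at plating and was refreshed on DIV 5 and 9; finally, network-spike spike counts across DIV 5–12 were summarized as AUC.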

The nature of experiment [5]: CCTE_Shafer_MEA_dev_per_network_spike_spike_percent: CCTE's Neural Network Formation Assay for Percent of Spikes in a Network Spike, Shafer Lab (AID 2284054). The procedure, abridged:
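Developing networks of rat cortical neurons are dosed at day 0 and recorded extracellularly four times up to day 12. The endpoint is the area under the curve of percent spikes in network spikes, fitted in the negative direction relative to DMSO.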

The nature of experiment [6]: CCTE_Shafer_MEA_dev_mutual_information_norm: CCTE's Neural Network Formation Assay for Mutual Information Normalization, Shafer Lab (AID 2284091).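 As to AC50: mutual information between electrodes summarised as area under curve across four recording days; potency is for a decrease in mutual information relative to DMSO.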 The procedure, abridged:
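Exposure of primary rat cortical neurons began at plating and ran to DIV 12, with full media and treatment renewal after DIV 5 and 9 recordings. Mutual information AUC (DIV 5–12) was analysed for loss versus DMSO.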

Experiment [7] can be described thus: CCTE_Shafer_MEA_dev_correlation_coefficient_mean: CCTE's Neural Network Formation Assay for Mean Correlation Coefficient, Shafer Lab (AID 2284093).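 As to AC50: well mean pairwise spike train correlation integrated as AUC over recording days 5 to 12; potency fitted for loss of correlation relative to DMSO vehicle wells.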 The method in brief:
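Extracellular firing from rat cortical networks on 48-well MEAs, DMSO-referenced, negative fitting direction. Compound present from plating to DIV12; mean pairwise correlation per well integrated over DIV5–12 recordings by trapezoidal AUC.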

Experiment [8] can be described thus: CCTE_Shafer_MEA_acute_LDH: CCTE's Lactate Dehydrogenase Assay for Cytotoxicity in the Neural Acute Assay, Shafer Lab (AID 2284086; active = hit-call score of the fitted dose curve at least 0.9, where 1 is the maximum;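 also: active means LDH release rises above DMSO vehicle level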). The method in brief: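 LDH released during 40 min compound exposure of primary rat cortical cultures, quantified by absorbance at 490 nm in collected medium. Fitting direction positive versus DMSO vehicle.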
Experiment [9] can be described thus: UKN5_HCS_SBAD2_cell_viability: Viability Assessment in the University of Konstanz (UKN) Leist Lab Neurite Outgrowth Assay in human iPSC-derived immature Dorsal Root Ganglia Neurons (UKN5) (AID 2284056). The procedure, abridged:
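iPSC-derived immature peripheral neurons (SBAD2) seeded on Matrigel with CHIR99021, SU5402 and DAPT, dosed 1 h later for 24 h. Viability from Hoechst H-33342 and calcein-AM live staining, high-content imaging; bidirectional fit versus DMSO.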

A short description of experiment [10]: CCTE_Shafer_MEA_dev_LDH: CCTE's Lactate Dehydrogenase Assay for Cytotoxicity in the Neural Network Formation Assay, Shafer Lab (AID 2284068; active = hit-call score of the fitted dose curve at least 0.9, where 1 is the maximum;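 also: exposure for twelve days from plating with re-dosing on DIV 5 and 9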). The procedure, abridged: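 Developing rat cortical networks on MEA plates are exposed to compound for 12 days from plating. LDH activity is measured spectrophotometrically, with DMSO as baseline.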
A short description of experiment [11]: UKN5_HCS_SBAD2_neurite_outgrowth: University of Konstanz (UKN) Leist Lab Neurite Outgrowth Assay in human iPSC-derived immature Dorsal Root Ganglia Neurons (UKN5) (AID 2284070). As to conditions: actives raise or lower the signal. The method in brief:
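Neurite area from calcein-AM high-content images after 24 h exposure (staining included), with H-33342 for viability, fitted both directions against DMSO. Cells: thawed immature SBAD2 peripheral neurons, 100.000 cells/cm2, with CHIR99021, SU5402, DAPT; dosing 1 h after seeding.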

The nature of experiment [12]: UKN2_HCS_IMR90_neural_migration: University of Konstanz (UKN) Leist Lab Neural Crest Cell Migration Assay in human induced IMR90 Pluripotent Stem Cells (UKN2) (AID 2284204). As to conditions: actives raise or lower the signal. The method in brief:
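Using a 96-well stopper format with PLO/laminin/fibronectin coating, neural crest cells from iPSC migrate in cytokine-supplemented N2-S medium; after 24 h, chemicals are applied for a further 24 h, then cells are imaged after dye staining.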

A short description of experiment [13]: UKN4_HCS_LUHMES_neurite_outgrowth: University of Konstanz (UKN) Leist Lab Neurite Outgrowth Assay in human LUHMES cells (UKN4) (AID 2284206). As to conditions: actives raise or lower the signal. The method in brief: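 After 24 h compound treatment beginning shortly after replating of 2-day-differentiated LUHMES cells, calcein-AM and H-33342 live staining allowed high-content imaging of neurite area and viability. Fitted bidirectionally against DMSO.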

Experiment [14] can be described thus: CCTE_Mundy_HCI_Cortical_Synap_Neur_Matur_NeuriteSpotCountPerNeuriteLength: CCTE's Synaptogenesis and Neurite Maturation Assay in rat cortical cells for Neurite Spot Count per Neurite Length, Mundy Lab (AID 2284210). The method in brief:
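Neurite-associated synapse density (synaptophysin puncta per unit neurite length) is measured by fluorescence high-content imaging in rat cortical cultures treated from DIV 7 and fixed at DIV 12, with DMSO as negative control.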

The nature of experiment [15]: CCTE_Shafer_MEA_dev_AB: CCTE's Alamar Blue Assay for Cytotoxicity in the Neural Network Formation Assay, Shafer Lab (AID 2284083; active = hit-call score of the fitted dose curve at least 0.9, where 1 is the maximum;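 also: resazurin reduction fluorescence as viability of cultured neurons; twelve days of exposure from plating with re-dosing on DIV 5 and 9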). The procedure, abridged: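 Cytotoxicity companion to the developmental MEA: primary rat cortical neurons, 12-day exposure starting day 0, compound refreshed DIV 5 and 9; resazurin fluorescence, fitted against DMSO vehicle.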
Experiment [16] can be described thus: IUF_NPC1b_proliferation_BrdU_72hr: Leibniz Research Institute for Environmental Medicine (IUF) 72-hour Neural Progenitor Cell Bromodeoxyuridine (BrdU) Proliferation Assay (NPC1b) (AID 2284207). The procedure, abridged:
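Neural progenitor spheres of human fetal origin are treated for three days; BrdU added for the last 16 h is quantified by luminescence ELISA, with DMSO as baseline and EGF/FGF omission as positive control.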

A short description of experiment [17]: IUF_NPC1a_proliferation_area_72hr: Leibniz Research Institute for Environmental Medicine (IUF) 72-hour Neural Progenitor Cell Proliferation Area Assay (NPC1a) (AID 2284208). The method in brief: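 Spheres of 0.3 mm are plated singly in growth-factor medium and exposed from day 0. After three days at 37C and 5% CO2, sphere area is measured by phase contrast imaging, with activity referenced to DMSO.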

Experiment [18] in a line: IUF_NPC1_viability_72hr: Viability Assessment at 72 hours in the Leibniz Research Institute for Environmental Medicine (IUF) Neural Progenitor Cell Proliferation Assay (NPC1) (AID 2284209). The procedure, abridged: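 Viability was measured by resazurin-to-resorufin fluorescence (alamar blue) after 72 h of continuous exposure without compound renewal. Each well held one hNPC sphere (gestational week 16-19 fetal cortex, 0.25-0.35 mm) cultured in EGF/FGF proliferation medium at 37C and pH 7.2-7.6.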

In a further experiment the test system is DIO2 (gene 1734). As to the kind of experiment: CCTE_GLTED_hDIO2: CCTE's human Deiodinase 2 (DIO2) Inhibition Assay, Great Lakes Toxicology and Ecology Division (GLTED) Lab (AID 2284050; active = hit-call score of the fitted dose curve at least 0.9, where 1 is the maximum). The procedure, abridged:
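Iodide released by human deiodinase 2 over 3 h with test chemical, measured spectrophotometrically via Sandell-Kolthoff cerium/arsenic reaction. Run n=3; inhibition referenced to DMSO.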

The subject of the next experiment is DIO3 (gene 1735). As to the kind of experiment: CCTE_GLTED_hDIO3: CCTE's human Deiodinase 3 (DIO3) Inhibition Assay, Great Lakes Toxicology and Ecology Division (GLTED) Lab (AID 2284055; active = hit-call score of the fitted dose curve at least 0.9, where 1 is the maximum;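 also: potency is for inhibition seen as loss of released iodide signal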). The method in brief: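 Inhibition is read as reduced iodide release, measured spectrophotometrically by the Sandell-Kolthoff cerium/arsenic reaction. Adenovirus-expressed human DIO3 enzyme is exposed to chemical for 3 h, n=3 plates. Iodinated chemicals, nitrite, iron or thiocyanate may interfere.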

Records with an inconclusive call do not appear. The source holds several records for some structures; these can differ, active in one and inactive in another. Activity calls are given as the source filed them. The calls were made as follows, unless noted: active = hit-call score of the fitted dose curve at least 0.9, where 1 is the maximum; inactive = score below 0.9.

The values that follow come from PubChem BioAssay (EPA / NIEHS).

For `Cc1ncc([C@@H](CCCCCCc2ccc3c(n2)NCCC3)CC(=O)O)cn1`, the outcome in [1] was inactive.

For the compound `FC(F)(F)C(F)(F)C(F)(F)C(F)(F)C(F)(F)C(F)(F)I`, the outcome in experiment [2], in [3], in experiment [4], in experiment [5], in experiment [6] and in experiment [7] was inactive.

`OC(CCl)CCl`: the compound was classed as inactive in [1] and in [8].

For the compound `OCc1ccccc1`, the result in experiment [8] was inactive.

In the case of `O=S(=O)(O)c1ccc(N=Nc2c(O)ccc3cc(S(=O)(=O)O)ccc23)cc1`, the outcome in experiment [1] and in experiment [8] was inactive.

Broadly, the AC50 is the midpoint of the concentration-response curve, whichever way the signal moves. For `NC(=O)N1c2ccccc2C=Cc2ccccc21`, the compound was classed as inactive in experiment [2], in experiment [3], in experiment [4], in [5], in [9] and in [10]. For the same compound, the outcome in experiment [11], in [6], in experiment [7], in [12] and in experiment [14] was inactive. For the same compound, the AC50 in experiment [13] was 150000 nM (active).

In the case of `CCCc1ccccc1`, the compound was called inactive in experiment [1] and in experiment [8].

Consider `COCc1nnc(-c2ccc[n+]([O-])c2)n1-c1c(Cl)c(Cl)cc2[nH]c(=O)c(=O)[nH]c12`, for which the compound was classed as inactive in experiment [1] and in experiment [8].

For `O=C(Cl)C(F)(F)C(F)(F)C(F)(F)C(=O)Cl`, the outcome in [2], in [3], in experiment [4], in experiment [5], in experiment [15] and in experiment [6] was inactive. In [7], the compound was classed as inactive.

`FC(F)(F)COC(OCC(F)(F)F)OCC(F)(F)F`: the result in experiment [2], in experiment [3], in [4], in experiment [5], in experiment [10] and in experiment [6] was inactive. Moreover, the call in experiment [7] was inactive.

As for `Cn1cc[nH]c1=S`, the outcome in experiment [2], in experiment [3], in experiment [4], in experiment [5], in experiment [15] and in experiment [6] was inactive. Also, the outcome in [7], in experiment [16], in experiment [17], in experiment [18] and in [14] was inactive. The concentration at half-maximal activity (AC50) in [10] was 46.6 nM (active).

As to `C[C@]12C=CC(=O)C=C1CC[C@H]1[C@@H]3C[C@@H](O)[C@](O)(C(=O)CO)[C@@]3(C)C[C@H](O)[C@@]12F`, the half-maximal activity concentration (AC50) in experiment [2] is 116 nM (active); in experiment [5], 570 nM (active); in experiment [7] it was 202 nM (active); in [14] it was 23900 nM (active). Moreover, the compound was classed as inactive in experiment [3], in experiment [4], in experiment [10], in [15] and in [6].

On to `CC[C@H](C)C(=O)O[C@H]1C[C@H](O)C=C2C=C[C@H](C)[C@H](CC[C@@H](O)C[C@@H](O)CC(=O)O)[C@H]21`, for which the AC50 was 3060 nM (active) in experiment [2]; 1880 nM (active) in experiment [5]; 2430 nM (active) in [15]; 1970 nM (active) in experiment [6]; 4320 nM (active) in [7]. The compound was called inactive in [3], in experiment [4] and in [1].

On to `COc1cc2c(c(OC)c1OC)-c1ccc(OC)c(=O)cc1[C@@H](NC(C)=O)CC2`, for which the AC50 in [2] was 26.1 nM (active); in [3], 3.22 nM (active); in experiment [4] it was 12.7 nM (active); in experiment [5] it was 3 nM (active); in [10] it was 16.7 nM (active); in experiment [15], 23.2 nM (active). Further, the half-maximal activity concentration (AC50) in [6] is 23.8 nM (active); in [7], 23.4 nM (active). Also, the result in experiment [1] and in experiment [14] was inactive.

With `c1ccc2cc3ccccc3cc2c1`, the compound was called inactive in experiment [2], in experiment [3], in [4], in experiment [5], in experiment [10] and in [8]. The compound was called inactive in experiment [6], in [7] and in experiment [14]. Also, in experiment [5], the concentration at half-maximal activity (AC50) was 218 nM (active).

Take `CCCCCCCCCCCCCCCCOS(=O)(=O)O`: the concentration at half-maximal activity (AC50) was 28900 nM (active) in the experiment with DIO2 (gene 1734) and 6120 nM (active) in the experiment on DIO3 (gene 1735).

As to `CCCCCCCC/C=C\CCCCCCCC(=O)OC[C@@H](O)[C@H]1OC[C@H](O)[C@H]1O`, in experiment [1], the result was inactive.

As for `NNC(=O)c1ccncc1`, in [2], the AC50 was 2980 nM (active). Moreover, the result in experiment [3], in [4], in experiment [5], in experiment [15], in experiment [6] and in experiment [7] was inactive. For the same compound, the compound was classed as inactive in [14].
